High-throughput results deposited in PubChem BioAssay by National Center for Advancing Translational Sciences (NCATS).
Most compounds without a hit are left out; they make up all but 19% or so of the library.
TDP1 inh = TDP1 (human) enzyme inhibition; Potency, µM (series often up to 130 µM), actives largely listed as inhibitors; Q9NUW8; 350,000 tested, 0.28% active; AID 485290; recombinant TDP1, AlphaScreen DNA substrate cleavage; note: nearly all actives have a fitted effect of over 40% in size
Target sequence (Q9NUW8 whole entry, looked up): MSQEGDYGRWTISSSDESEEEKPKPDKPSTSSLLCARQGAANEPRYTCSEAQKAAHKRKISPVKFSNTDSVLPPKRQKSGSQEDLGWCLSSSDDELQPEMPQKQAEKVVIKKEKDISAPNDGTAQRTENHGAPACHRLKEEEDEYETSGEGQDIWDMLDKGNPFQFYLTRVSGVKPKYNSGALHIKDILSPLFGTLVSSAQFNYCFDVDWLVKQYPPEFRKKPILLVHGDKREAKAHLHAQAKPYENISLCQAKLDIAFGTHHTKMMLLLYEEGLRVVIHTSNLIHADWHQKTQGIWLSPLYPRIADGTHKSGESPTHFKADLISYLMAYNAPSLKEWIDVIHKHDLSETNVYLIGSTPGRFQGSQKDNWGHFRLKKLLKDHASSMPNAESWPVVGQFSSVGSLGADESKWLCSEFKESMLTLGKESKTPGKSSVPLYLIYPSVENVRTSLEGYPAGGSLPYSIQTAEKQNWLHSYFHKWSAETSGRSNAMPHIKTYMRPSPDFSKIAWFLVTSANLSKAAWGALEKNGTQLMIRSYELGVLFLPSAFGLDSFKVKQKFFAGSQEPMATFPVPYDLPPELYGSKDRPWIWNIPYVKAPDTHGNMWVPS
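E. coli-derived human Tdp1, 1 nM final. Cpd preinc 15 min RT; substrate 15 nM final, 5 min RT; AS bead mix 10 ug/ml final, 10 min RT. Signal loss = tyrosine-FITC cleavage. No-enzyme wells = max signal.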
DT40 TDP1 no CPT = qHTS for Inhibitors of human tyrosyl-DNA phosphodiesterase 1 (TDP1): qHTS in cells in absence of CPT; DT40 Tdp1-/- hTDP1 cells, no CPT, ATP luminescence, 48 h; Potency, µM (titrated, usually from 46.2 µM), usual class: inhibitors; 420,000 tested, 15% active; AID 686978, 2013; note: nearly all actives have a fitted effect of over 55% in size
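Chicken DT40 Tdp1-/- cells stably complemented with human TDP1 were seeded at 400 cells/well with DMSO in place of 20 nM camptothecin. After compound pinning, cells grew at least 48 hr at 37 °C; viability read by CellTiter-Glo luminescence.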
TDP1 cell CPT = DT40-hTDP1 cell growth loss with CPT; AID 686979; Potency, µM (highest dose often 46.2 µM), hits mostly inhibitors; chicken DT40 Tdp1-/-;hTDP1 cells + 20 nM CPT, ATP luminescence, 48 h; 420,000 tested, 12% active; note: nearly all actives have a fitted effect of over 55% in size
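Chicken DT40 Tdp1-/- cells complemented with human TDP1, 400 cells/well, exposed to compounds plus 20 nM camptothecin for at least 48 h at 37 C; viability read as ATP content by CellTiter-Glo luminescence.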
Giardia killer = kills Giardia lamblia | Giardia lamblia trophozoite viability | activity change, % at 7.66 µM, hits read low | 340,000 tested, 0.15% active | AID 540267; in the data active = activity change below about -80%; inconclusive = between about -30% and that limit;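 note: parasites exposed to compound for two days anaerobically before the ATP read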
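Luminescent ATP signal served as the viability read-out, measured 15-30 min after adding ATP detection reagent to trophozoites that had been incubated with compounds for 48 hrs at 37 deg C anaerobically at 100 cells/well.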
ELG1 DNA repair = inhibitors of ELG1-dependent DNA repair in HEK293T cells | HEK293T ELG1-luciferase reporter, luminescence, 16 h; DNA damage induced by 5-fluorouridine | Potency, µM (top dose mostly 46.1 µM), hits mostly inhibitors | 330,000 tested, 2.3% active; note: nearly all actives have a fitted effect of over 55% in size
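Reporter activity after DNA damage by 5-fluorouridine is monitored. Compound-treated cells incubate 16 hr at 37 °C, then ONE-Glo is added for 30 min before luminescence reading.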
IL1B secr inh = inflammasome signaling inhibition, IL-1 beta readout. THP-1 LPS/ATP IL-1B secretion, AlphaLISA, 16 h; active compounds read low. activity change, % at 57.5 µM. 360,000 tested, 4.7% active; in the data active = activity change below about -50%; inconclusive = mostly about -30% to -49%
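THP-1 cells pretreated 1 hr with compounds (up to 57.5 uM final), then stimulated with LPS (250 ng/mL final) plus ATP (1.25 mM final); secreted IL-1B measured by AlphaLISA after 16 hr, decreased signal indicating inhibition.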
Of the large screens only hits and unclear results are named; the others gave an inactive call. Unless noted, calls come from the whole dose curve; as a rule, active = well fitted curve in the direction sought with a large enough effect; inconclusive = small, poorly fitted or top-dose-only effect, or another doubt; inactive = no such curve, though single readings can be large; an effect the other way counts as inactive or inconclusive.

O=C(NCc1cccc(C(F)(F)F)c1)c1ccc2nc([C@H]3C[C@H](O)[C@@H](CO)O3)[nH]c2c1	none (no result: TDP1 inh, Giardia killer, ELG1 DNA repair)
Clc1ccc(-c2nc3ccccn3c2CN2CCCCC2)cc1	DT40 TDP1 no CPT inconclusive, TDP1 cell CPT inconclusive, ELG1 DNA repair inconclusive
COCCOc1cc(Nc2nnc(C(F)(F)F)s2)c(Cl)cc1Cl	ELG1 DNA repair 6.5µM
Cc1[nH]c2ccccc2c1C(C#N)(C#N)C1C(=O)c2ccccc2C1=O	DT40 TDP1 no CPT 2.1µM, TDP1 cell CPT 2.1µM, ELG1 DNA repair inconclusive
COc1ccccc1CNS(=O)(=O)c1ccc(S(=O)(=O)NC2CC2)cc1	none
O=S(=O)(Nc1ccc(Cl)cn1)c1ccc2c(c1)OCCO2	none
COc1ccc(C2C=C(c3ccccc3)Nc3nc(NC(=O)c4cccc([N+](=O)[O-])c4)nn32)cc1 (stereo not given)	DT40 TDP1 no CPT inconclusive, TDP1 cell CPT inconclusive (no result: Giardia killer, ELG1 DNA repair, IL1B secr inh)
Cc1ccc(-c2cc(C(F)F)n3ncc(C(=O)NN4CCCCC4)c3n2)cc1	DT40 TDP1 no CPT 23µM, TDP1 cell CPT 21µM, ELG1 DNA repair inconclusive
Cc1n[nH]c(C)c1S(=O)(=O)N(CC(=O)NC(C)c1ccccc1)c1ccc(C(C)C)cc1 (stereo not given)	DT40 TDP1 no CPT inconclusive, TDP1 cell CPT inconclusive (no result: Giardia killer, ELG1 DNA repair, IL1B secr inh)
COc1ccccc1-c1nnc(SCC(=O)NC2CCCCC2)o1	DT40 TDP1 no CPT inconclusive, TDP1 cell CPT inconclusive
Cc1cc(C(F)(F)F)nn1Cc1ccc(C(=O)NCc2ccco2)o1	DT40 TDP1 no CPT 13µM, TDP1 cell CPT 16µM, ELG1 DNA repair inconclusive
CCC1CCCCN1S(=O)(=O)c1ccc(C(=O)Nc2nnc(-c3ccccc3Cl)o2)cc1 (stereo not given)	DT40 TDP1 no CPT 6.51µM, TDP1 cell CPT 5.17µM, ELG1 DNA repair inconclusive
CCC(=O)Nc1cccc(-c2cn3c(C)csc3n2)c1	none (no result: Giardia killer, ELG1 DNA repair, IL1B secr inh)
CC(NC(=O)C12CC3CC(C1)CC(n1cncn1)(C3)C2)C12CC3CC(CC(C3)C1)C2 (stereo not given)	DT40 TDP1 no CPT 8.2µM, TDP1 cell CPT 10µM
O=C(CCCN1C(=O)NC2(CCCC2)C1=O)Nc1ccc(Cl)c(S(=O)(=O)N2CCOCC2)c1	none
Cc1ccc(N(CC(O)Cn2c3ccccc3c3ccccc32)S(C)(=O)=O)c(C)c1 (stereo not given)	DT40 TDP1 no CPT inconclusive, TDP1 cell CPT inconclusive, IL1B secr inh -72
COc1cccc(-c2cc(C(=O)Nc3ccncc3)c3ccccc3n2)c1	DT40 TDP1 no CPT 16µM, TDP1 cell CPT inconclusive
COc1ccc(-c2cc(C)cc3c2OC(CNC(=O)c2cc(C(C)C)on2)C3)nn1 (stereo not given)	none (no result: TDP1 inh, Giardia killer, ELG1 DNA repair, IL1B secr inh)
Cc1cc(N=Cc2c(O)n(-c3ccc4c(c3)OCO4)c(=O)c3ccccc23)ccn1	DT40 TDP1 no CPT 18µM, TDP1 cell CPT 18µM, ELG1 DNA repair inconclusive, IL1B secr inh inconclusive
Cc1ccc(NCC(=O)N=Nc2c(O)[nH]c3ccc([N+](=O)[O-])cc23)cc1	DT40 TDP1 no CPT 23.1µM, TDP1 cell CPT inconclusive, ELG1 DNA repair inconclusive
Cc1ccccc1Nc1ncc(C#N)c(N)n1	ELG1 DNA repair inconclusive
O=S(=O)(Nc1ccc(Br)cc1)c1cccc2cccnc12	DT40 TDP1 no CPT inconclusive (no result: TDP1 inh)
FC(F)(F)c1ccc2c(c1)N1CCCC1CN2 (stereo not given)	DT40 TDP1 no CPT inconclusive, Giardia killer -87, IL1B secr inh inconclusive
CCN1CCN(C(=O)CCc2nc3ccccc3c(=O)[nH]2)CC1	TDP1 cell CPT inconclusive
Cc1cccc(CNC(=O)c2ccc3c(c2)c(C)c(C)n3Cc2ccccc2)c1	DT40 TDP1 no CPT inconclusive, TDP1 cell CPT 21µM (no result: Giardia killer, ELG1 DNA repair, IL1B secr inh)
CCCOc1ccccc1/C=C1\SC(N2CCCCC2)=NC1=O	DT40 TDP1 no CPT 5.8µM, TDP1 cell CPT inconclusive, IL1B secr inh -61 (no result: TDP1 inh)
COc1ccccc1CNC(=O)CCS(=O)(=O)c1ccc2c(c1)CC(C)N2C(=O)C1CC1 (stereo not given)	DT40 TDP1 no CPT 23µM, TDP1 cell CPT 21µM
COc1ccc(NC(=O)Nc2cc(-c3cn4cccnc4n3)ccc2OC)cc1	none (no result: DT40 TDP1 no CPT, TDP1 cell CPT, Giardia killer, ELG1 DNA repair, IL1B secr inh)
COc1ccc(C2CC(=O)Oc3c(C(CCN4CCCC(C)C4)c4ccc(N(C)C)cc4)c(OC)cc(OC)c32)cc1 (stereo not given)	DT40 TDP1 no CPT inconclusive, TDP1 cell CPT inconclusive
CC1Cc2cc(S(=O)(=O)NCCC(=O)NCc3ccc(F)cc3)ccc2N1C(=O)C1CC1 (stereo not given)	DT40 TDP1 no CPT inconclusive, TDP1 cell CPT inconclusive
CC(C)(C)NC[C@@H](O)COc1cccc2c1CCCC2=O	none (no result: TDP1 inh)
Cc1c(NC(=O)c2ccc(-c3ccc([N+](=O)[O-])cc3Cl)o2)c(=O)n(-c2ccccc2)n1C	ELG1 DNA repair inconclusive
